# Assay results from article PMC7862700, “An all-to-all approach to the identification of sequence-specific readers for epigenetic DNA modifications on cytosine”.
# Legend:
# Assay in all cases: DAPPL (digital affinity profiling via proximity ligation, sequencing); 10 mM Tris-HCl pH 7.5, 50 mM NaCl, 1 mM DTT, 4% glycerol, room temperature, 30 min; GST-TFs on glutathione beads, 16-mer random dsDNA library, 0.1% formaldehyde crosslink after washing; high values mean tight binding
# FLI1 = target: T1, FLI1 (Homo sapiens, UniProt Q01543 1-452); details: protein: recombinant; tags: N-terminal GST; dsDNA, one strand shown
# T1 sequence: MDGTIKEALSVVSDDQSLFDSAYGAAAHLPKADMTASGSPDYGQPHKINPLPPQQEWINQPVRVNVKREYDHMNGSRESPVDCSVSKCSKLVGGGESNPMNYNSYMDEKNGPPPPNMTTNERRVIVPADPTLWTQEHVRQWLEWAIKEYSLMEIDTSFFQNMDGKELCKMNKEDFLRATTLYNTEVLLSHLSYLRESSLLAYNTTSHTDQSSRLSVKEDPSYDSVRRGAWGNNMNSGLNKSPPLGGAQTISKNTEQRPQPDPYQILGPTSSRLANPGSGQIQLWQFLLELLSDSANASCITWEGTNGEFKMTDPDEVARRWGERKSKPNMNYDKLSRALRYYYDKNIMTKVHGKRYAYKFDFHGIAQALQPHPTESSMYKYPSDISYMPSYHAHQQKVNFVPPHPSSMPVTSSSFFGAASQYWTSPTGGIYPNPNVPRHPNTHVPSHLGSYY
# How it was run: (§1)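 Beads coated with glutathione captured GST-fused human transcription factors that had been expressed in yeast, and the factors were then given DNA barcodes and pooled with a tag-only sample. The pools were incubated with 200 nmole of a random double-stranded 16-mer DNA library in Tris/NaCl/DTT/glycerol buffer for 30 min at room temperature, washed, crosslinked with 0.1% formaldehyde and proximity-ligated with BsaI/T4 ligase at 37 °C for 1 h. PCR amplification and Illumina NextSeq500 sequencing came last. Binding signal is each hexamer's read frequency for a factor divided by its frequency for the tag-only sample.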
# ELK1 = target: T2, ELK1 (Homo sapiens, UniProt P19419 1-428); details: protein: recombinant; tags: N-terminal GST; dsDNA, one strand shown
# T2 sequence: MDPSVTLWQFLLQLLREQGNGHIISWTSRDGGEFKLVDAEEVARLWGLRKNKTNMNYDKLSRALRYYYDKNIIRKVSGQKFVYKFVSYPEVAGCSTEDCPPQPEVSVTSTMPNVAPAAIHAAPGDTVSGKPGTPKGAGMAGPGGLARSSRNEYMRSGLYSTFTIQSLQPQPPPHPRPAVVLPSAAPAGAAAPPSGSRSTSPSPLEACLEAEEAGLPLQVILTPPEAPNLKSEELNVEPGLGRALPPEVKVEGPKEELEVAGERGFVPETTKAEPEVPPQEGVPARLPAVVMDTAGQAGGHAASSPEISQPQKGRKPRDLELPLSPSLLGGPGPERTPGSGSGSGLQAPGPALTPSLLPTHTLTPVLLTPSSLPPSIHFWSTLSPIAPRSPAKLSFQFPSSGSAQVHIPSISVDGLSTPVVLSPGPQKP
# How it was run: as §1
# GABPA = target: T3, GABPA (Homo sapiens, UniProt Q06546 1-454); details: protein: recombinant; tags: N-terminal GST; dsDNA, one strand shown
# T3 sequence: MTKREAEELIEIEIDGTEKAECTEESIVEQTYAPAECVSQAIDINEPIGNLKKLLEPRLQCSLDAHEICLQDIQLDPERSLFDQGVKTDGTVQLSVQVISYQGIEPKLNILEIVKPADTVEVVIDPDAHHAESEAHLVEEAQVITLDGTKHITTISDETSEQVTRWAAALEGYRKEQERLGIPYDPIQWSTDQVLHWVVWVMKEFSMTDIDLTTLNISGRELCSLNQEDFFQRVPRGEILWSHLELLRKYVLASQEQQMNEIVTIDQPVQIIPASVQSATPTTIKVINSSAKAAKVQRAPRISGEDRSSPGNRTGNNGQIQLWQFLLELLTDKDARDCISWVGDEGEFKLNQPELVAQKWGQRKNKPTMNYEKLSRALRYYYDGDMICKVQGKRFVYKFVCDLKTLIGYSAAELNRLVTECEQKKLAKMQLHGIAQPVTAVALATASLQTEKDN
# How it was run: as §1
# ERG = target: T4, ERG (Homo sapiens, UniProt P11308 1-479); details: protein: recombinant; tags: N-terminal GST; dsDNA, one strand shown
# T4 sequence: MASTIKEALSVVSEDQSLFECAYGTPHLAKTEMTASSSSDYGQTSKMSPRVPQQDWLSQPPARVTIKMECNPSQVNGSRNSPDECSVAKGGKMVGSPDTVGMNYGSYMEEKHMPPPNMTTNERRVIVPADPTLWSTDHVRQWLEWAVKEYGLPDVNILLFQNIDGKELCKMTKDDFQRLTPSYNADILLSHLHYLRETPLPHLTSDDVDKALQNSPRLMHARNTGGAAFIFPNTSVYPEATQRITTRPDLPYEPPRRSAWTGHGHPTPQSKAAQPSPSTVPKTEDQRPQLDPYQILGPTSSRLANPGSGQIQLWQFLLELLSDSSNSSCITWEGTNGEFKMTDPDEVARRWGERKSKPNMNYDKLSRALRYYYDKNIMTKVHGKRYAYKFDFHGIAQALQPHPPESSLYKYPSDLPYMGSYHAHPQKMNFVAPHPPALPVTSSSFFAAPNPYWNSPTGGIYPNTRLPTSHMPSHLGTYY
# How it was run: as §1
# ELF1 = ELF1 (Homo sapiens, UniProt P32519 1-619); details: protein: recombinant; tags: N-terminal GST; dsDNA, one strand shown
# Chain of ELF1 (P32519 whole entry): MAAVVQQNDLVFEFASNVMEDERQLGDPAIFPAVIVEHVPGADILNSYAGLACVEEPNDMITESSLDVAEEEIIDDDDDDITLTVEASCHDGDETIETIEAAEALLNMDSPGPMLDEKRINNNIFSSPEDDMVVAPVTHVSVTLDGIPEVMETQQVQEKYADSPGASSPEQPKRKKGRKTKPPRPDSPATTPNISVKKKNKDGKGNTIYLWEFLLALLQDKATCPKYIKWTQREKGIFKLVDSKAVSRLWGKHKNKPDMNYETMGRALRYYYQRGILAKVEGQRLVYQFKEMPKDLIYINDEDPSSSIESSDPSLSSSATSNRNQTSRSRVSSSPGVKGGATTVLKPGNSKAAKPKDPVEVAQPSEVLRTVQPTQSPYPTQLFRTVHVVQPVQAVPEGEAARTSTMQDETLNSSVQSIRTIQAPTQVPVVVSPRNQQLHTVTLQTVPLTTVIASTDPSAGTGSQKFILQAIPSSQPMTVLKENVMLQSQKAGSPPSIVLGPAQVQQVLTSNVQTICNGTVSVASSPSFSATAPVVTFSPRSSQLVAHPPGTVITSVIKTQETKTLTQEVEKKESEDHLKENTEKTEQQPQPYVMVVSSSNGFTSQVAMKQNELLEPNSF
# How it was run: as §1
# EHF = target: T5, EHF (Homo sapiens, UniProt Q9NZC4 1-300); details: protein: recombinant; tags: N-terminal GST; dsDNA, one strand shown
# T5 sequence: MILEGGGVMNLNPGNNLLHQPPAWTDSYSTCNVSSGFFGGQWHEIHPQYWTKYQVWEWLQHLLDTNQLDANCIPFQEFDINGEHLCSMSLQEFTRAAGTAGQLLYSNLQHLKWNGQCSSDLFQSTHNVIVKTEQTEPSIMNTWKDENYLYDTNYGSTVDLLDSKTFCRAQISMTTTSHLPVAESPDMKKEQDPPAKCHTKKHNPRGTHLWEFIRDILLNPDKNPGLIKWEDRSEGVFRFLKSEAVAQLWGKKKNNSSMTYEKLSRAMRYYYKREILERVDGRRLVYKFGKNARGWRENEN
# How it was run: as §1
# SPI1 = SPI1 (Homo sapiens, UniProt P17947 1-270); details: protein: recombinant; tags: N-terminal GST; dsDNA, one strand shown
# How it was run: as §1
# SPIB = SPIB (Homo sapiens, UniProt Q01892 1-262); details: protein: recombinant; tags: N-terminal GST; dsDNA, one strand shown
# Chain of SPIB (Q01892 whole entry): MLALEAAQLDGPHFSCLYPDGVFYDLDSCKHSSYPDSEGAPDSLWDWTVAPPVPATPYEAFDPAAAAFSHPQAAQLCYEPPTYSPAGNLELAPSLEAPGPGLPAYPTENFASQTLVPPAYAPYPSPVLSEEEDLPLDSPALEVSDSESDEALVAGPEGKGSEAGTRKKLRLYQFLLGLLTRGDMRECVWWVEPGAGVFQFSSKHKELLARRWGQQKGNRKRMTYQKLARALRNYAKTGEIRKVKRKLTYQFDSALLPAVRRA
# How it was run: as §1
# ELK3 = target: T6, ELK3 (Homo sapiens, UniProt P41970 1-407); details: protein: recombinant; tags: N-terminal GST; dsDNA, one strand shown
# T6 sequence: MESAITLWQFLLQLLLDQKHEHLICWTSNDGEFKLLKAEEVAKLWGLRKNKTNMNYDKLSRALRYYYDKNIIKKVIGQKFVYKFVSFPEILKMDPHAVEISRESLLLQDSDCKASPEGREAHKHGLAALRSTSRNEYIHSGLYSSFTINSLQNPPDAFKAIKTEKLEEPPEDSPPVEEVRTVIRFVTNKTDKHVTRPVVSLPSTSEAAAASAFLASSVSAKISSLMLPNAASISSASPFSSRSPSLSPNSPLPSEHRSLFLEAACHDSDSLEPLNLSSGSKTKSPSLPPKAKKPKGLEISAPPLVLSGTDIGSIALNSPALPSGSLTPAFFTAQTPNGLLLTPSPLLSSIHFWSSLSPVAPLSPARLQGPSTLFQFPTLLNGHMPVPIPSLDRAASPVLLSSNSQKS
# How it was run: as §1
# FEV = target: T7, FEV (Homo sapiens, UniProt Q99581 1-238); details: protein: recombinant; tags: N-terminal GST; dsDNA, one strand shown
# T7 sequence: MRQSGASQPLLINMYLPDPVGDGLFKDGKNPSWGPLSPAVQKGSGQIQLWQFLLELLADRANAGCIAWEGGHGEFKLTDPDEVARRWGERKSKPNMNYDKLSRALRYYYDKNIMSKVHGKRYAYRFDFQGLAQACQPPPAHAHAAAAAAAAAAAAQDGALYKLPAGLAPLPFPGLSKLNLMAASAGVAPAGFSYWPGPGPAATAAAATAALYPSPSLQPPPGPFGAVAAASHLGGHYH
# How it was run: as §1
# ETV5 = ETV5 (Homo sapiens, UniProt P41161 1-510); details: protein: recombinant; tags: N-terminal GST; dsDNA, one strand shown
# Chain of ETV5 (P41161 whole entry): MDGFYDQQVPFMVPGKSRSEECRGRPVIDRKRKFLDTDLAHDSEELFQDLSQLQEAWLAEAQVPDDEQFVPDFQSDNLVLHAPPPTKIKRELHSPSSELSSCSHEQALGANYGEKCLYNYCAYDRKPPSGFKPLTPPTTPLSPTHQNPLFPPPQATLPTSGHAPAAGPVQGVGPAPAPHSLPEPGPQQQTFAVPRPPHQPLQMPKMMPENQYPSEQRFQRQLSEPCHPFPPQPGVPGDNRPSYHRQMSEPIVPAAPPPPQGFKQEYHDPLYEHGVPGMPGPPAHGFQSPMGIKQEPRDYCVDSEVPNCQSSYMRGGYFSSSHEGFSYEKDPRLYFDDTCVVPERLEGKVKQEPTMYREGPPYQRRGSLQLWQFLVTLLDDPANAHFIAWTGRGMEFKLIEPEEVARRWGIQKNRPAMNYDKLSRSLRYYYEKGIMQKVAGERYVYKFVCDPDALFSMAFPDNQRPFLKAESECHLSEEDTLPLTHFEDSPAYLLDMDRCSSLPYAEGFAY
# How it was run: as §1
# HSF1 = HSF1 (Homo sapiens, UniProt Q00613 1-529); details: protein: recombinant; tags: N-terminal GST; chain copies: 3; dsDNA, one strand shown
# Chain of HSF1 (Q00613 whole entry): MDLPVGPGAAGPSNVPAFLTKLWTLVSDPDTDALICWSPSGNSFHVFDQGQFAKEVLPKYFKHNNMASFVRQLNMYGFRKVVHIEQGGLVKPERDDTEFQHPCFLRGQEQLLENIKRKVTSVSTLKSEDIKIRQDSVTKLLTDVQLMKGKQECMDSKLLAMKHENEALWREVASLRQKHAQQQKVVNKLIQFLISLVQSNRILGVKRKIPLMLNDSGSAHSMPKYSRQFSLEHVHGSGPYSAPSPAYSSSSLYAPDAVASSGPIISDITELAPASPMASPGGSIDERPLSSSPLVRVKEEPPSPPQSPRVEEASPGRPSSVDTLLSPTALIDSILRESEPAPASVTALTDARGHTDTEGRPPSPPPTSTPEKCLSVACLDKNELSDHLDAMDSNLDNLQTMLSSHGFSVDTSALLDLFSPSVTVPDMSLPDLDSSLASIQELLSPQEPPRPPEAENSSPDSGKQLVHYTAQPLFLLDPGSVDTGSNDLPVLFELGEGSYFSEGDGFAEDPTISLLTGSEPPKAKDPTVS
# How it was run: as §1
# SPIC = target: T8, SPIC (Homo sapiens, UniProt Q8N5J4 1-248); details: protein: recombinant; tags: N-terminal GST; dsDNA, one strand shown
# T8 sequence: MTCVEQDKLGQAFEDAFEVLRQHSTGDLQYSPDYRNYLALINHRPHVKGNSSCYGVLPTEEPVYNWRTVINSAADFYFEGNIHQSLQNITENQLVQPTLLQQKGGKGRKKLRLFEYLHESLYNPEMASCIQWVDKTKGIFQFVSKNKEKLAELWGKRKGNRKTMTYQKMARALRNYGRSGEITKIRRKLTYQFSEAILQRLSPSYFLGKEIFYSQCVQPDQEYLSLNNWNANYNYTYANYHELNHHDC
# How it was run: as §1
# ELF4 = ELF4 (Homo sapiens, UniProt Q99607 1-663); details: protein: recombinant; tags: N-terminal GST; dsDNA, one strand shown
# Chain of ELF4 (Q99607 whole entry): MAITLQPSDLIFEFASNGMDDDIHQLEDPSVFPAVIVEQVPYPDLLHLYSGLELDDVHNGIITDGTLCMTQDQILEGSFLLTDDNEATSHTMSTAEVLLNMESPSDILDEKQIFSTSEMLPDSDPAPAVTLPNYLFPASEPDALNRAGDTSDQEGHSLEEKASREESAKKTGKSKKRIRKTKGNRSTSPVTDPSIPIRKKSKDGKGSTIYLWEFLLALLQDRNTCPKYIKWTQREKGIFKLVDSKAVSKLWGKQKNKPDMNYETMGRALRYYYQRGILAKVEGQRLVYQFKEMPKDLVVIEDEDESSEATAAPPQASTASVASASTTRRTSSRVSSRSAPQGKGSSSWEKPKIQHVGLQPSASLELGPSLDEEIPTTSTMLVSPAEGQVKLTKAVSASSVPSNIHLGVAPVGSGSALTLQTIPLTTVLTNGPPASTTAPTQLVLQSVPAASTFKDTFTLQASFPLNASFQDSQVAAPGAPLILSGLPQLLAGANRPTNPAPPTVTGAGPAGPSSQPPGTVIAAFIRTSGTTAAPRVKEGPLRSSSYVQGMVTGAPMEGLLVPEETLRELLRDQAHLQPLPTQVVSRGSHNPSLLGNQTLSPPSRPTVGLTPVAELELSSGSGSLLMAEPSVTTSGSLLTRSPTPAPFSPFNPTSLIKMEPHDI
# How it was run: as §1
# ELK4 = target: T9, ELK4 (Homo sapiens, UniProt P28324-2 1-405); details: protein: recombinant; tags: N-terminal GST; dsDNA, one strand shown
# T9 sequence: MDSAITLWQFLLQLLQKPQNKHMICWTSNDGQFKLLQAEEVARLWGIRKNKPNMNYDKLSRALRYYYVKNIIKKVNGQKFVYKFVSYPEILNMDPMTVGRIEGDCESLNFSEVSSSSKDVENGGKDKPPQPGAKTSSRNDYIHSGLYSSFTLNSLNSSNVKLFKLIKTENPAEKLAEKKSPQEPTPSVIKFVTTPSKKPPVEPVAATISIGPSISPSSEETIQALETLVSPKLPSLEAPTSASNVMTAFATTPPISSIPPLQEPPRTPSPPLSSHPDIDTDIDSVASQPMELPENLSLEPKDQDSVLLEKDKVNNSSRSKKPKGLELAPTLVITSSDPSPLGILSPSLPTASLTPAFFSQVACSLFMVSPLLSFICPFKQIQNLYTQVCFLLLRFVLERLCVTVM
# How it was run: as §1
# ETV2 = target: T10, ETV2 (Homo sapiens, UniProt O00321 1-342); details: protein: recombinant; tags: N-terminal GST; dsDNA, one strand shown
# T10 sequence: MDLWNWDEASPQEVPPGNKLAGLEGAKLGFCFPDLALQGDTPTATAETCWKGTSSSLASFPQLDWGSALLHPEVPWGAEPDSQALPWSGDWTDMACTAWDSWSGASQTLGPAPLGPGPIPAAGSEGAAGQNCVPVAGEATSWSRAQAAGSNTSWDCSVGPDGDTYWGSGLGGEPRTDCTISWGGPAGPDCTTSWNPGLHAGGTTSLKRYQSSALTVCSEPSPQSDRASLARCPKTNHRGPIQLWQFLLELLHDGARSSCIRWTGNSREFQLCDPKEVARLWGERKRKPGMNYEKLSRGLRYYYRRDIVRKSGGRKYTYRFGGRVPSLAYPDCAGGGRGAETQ
# How it was run: as §1
# ELF3 = target: T11, ELF3 (Homo sapiens, UniProt P78545 1-371); details: protein: recombinant; tags: N-terminal GST; dsDNA, one strand shown
# T11 sequence: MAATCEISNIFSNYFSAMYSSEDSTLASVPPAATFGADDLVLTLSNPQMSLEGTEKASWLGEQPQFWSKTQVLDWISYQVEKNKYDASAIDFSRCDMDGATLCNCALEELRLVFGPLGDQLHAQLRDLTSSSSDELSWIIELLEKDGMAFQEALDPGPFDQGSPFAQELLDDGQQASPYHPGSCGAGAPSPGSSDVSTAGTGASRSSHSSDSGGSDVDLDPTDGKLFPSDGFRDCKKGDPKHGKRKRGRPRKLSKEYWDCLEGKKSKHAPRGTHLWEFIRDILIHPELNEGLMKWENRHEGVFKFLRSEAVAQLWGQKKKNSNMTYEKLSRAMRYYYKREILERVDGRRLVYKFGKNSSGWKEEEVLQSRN
# How it was run: as §1
# CRX = CRX (Homo sapiens, UniProt O43186 1-299); details: protein: recombinant; tags: N-terminal GST; dsDNA, one strand shown
# Chain of CRX (O43186 whole entry): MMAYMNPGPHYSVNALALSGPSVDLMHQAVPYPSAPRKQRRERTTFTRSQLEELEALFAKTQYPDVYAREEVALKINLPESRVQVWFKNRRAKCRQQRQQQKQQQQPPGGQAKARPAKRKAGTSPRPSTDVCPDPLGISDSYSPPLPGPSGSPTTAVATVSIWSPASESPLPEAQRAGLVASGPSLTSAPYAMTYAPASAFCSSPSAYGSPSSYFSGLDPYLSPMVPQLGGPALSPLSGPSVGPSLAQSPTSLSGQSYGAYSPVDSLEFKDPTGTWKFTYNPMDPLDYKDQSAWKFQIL
# How it was run: as §1
# ETV1 = ETV1 (Homo sapiens, UniProt P50549 1-477); details: protein: recombinant; tags: N-terminal GST; dsDNA, one strand shown
# Chain of ETV1 (P50549 whole entry): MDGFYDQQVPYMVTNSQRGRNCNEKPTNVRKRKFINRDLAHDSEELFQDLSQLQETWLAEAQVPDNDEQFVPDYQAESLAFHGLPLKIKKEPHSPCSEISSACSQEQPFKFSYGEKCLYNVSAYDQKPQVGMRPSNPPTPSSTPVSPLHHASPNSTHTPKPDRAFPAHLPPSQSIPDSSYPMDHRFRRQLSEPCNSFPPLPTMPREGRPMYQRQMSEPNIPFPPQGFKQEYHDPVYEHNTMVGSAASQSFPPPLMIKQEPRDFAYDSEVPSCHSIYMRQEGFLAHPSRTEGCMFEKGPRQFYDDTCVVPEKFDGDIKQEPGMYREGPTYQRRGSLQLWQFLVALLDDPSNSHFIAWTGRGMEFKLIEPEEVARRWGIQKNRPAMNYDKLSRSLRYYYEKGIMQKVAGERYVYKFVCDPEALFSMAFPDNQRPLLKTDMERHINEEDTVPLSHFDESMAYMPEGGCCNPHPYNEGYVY
# How it was run: as §1
sequence,measurement,setting,value
ATGGCT,binding signal,FLI1,"1.17 fold enrichment (6-mer frequency, TF over GST control)"
same,binding signal,ELK1,"1.34 fold enrichment (6-mer frequency, TF over GST control)"
same,binding signal,GABPA,"1.29 fold enrichment (6-mer frequency, TF over GST control)"
same,binding signal,ERG,"1.37 fold enrichment (6-mer frequency, TF over GST control)"
same,binding signal,ELF1,"1.37 fold enrichment (6-mer frequency, TF over GST control)"
same,binding signal,EHF,"1.4 fold enrichment (6-mer frequency, TF over GST control)"
same,binding signal,SPI1,"1.28 fold enrichment (6-mer frequency, TF over GST control)"
same,binding signal,SPIB,"1.37 fold enrichment (6-mer frequency, TF over GST control)"
same,binding signal,ELK3,"1.28 fold enrichment (6-mer frequency, TF over GST control)"
same,binding signal,FEV,"1.33 fold enrichment (6-mer frequency, TF over GST control)"
same,binding signal,ETV5,"1.29 fold enrichment (6-mer frequency, TF over GST control)"
same,binding signal,HSF1,"1.32 fold enrichment (6-mer frequency, TF over GST control)"
same,binding signal,SPIC,"1.42 fold enrichment (6-mer frequency, TF over GST control)"
same,binding signal,ELF4,"1.32 fold enrichment (6-mer frequency, TF over GST control)"
same,binding signal,ELK4,"1.34 fold enrichment (6-mer frequency, TF over GST control)"
same,binding signal,ETV2,"1.41 fold enrichment (6-mer frequency, TF over GST control)"
same,binding signal,ELF3,"1.33 fold enrichment (6-mer frequency, TF over GST control)"
same,binding signal,CRX,"1.48 fold enrichment (6-mer frequency, TF over GST control)"
same,binding signal,ETV1,"1.29 fold enrichment (6-mer frequency, TF over GST control)"
